# Unmarked numbers belong to inactive results. Active and inactive are the calls of the source. The call rests on the fitted dose curve; in most records, active means well fitted curve in the direction sought with a large enough effect; inconclusive means small, poorly fitted or top-dose-only effect, or effect the other way, or another doubt; inactive means no such curve, though single readings can be large or run the other way.
# Assay: Secondary Assay for lipid storage modulators: AML12 cell LDSA assay for probe SAR
# Settings: AML12 lipid droplet accumulation, BODIPY 493/503 imaging, oleate; series mostly up to 46.1 µM; activity change, negative = inhibition: at the top concentration
# From the text: NIH Molecular Libraries Probe Production Centers Network [MLPCN] NIH Chemical Genomics Center [NCGC] MLPCN Grant: 1 R03 MH085686-01 Assay Submitter (PI): Beller, Mathias; Max-Planck-Institut fur Biophysikalische Chemie NCGC Assay Overview: Storing lipids as a reservoir for energy or the anabolism of elementary metabolites is a common feature of probably all cells and is conserved from bacteria to humans. The universal cellular lipid storage organelle is the so-called lipid storage droplet (LD). Although ubiquitous, LDs share a simple structure composed of a hydrophobic core that harbors the storage lipids, which is shielded by a droplet-specific phospholipid monolayer to which proteins are attached. The current model of LD biogenesis involves an incorporation of the lipid core into the membrane leaflets of the endoplasmic reticulum (ER) followed by a subsequent budding-like maturation of a LD, which ultimately pinches off. Once released, LD volume can increase by localized lipogenesis or fusion of existing droplet. Storage lipids are re-mobilized enzymatically by lipase activity. Lipase regulation in the adipocyte is heavily studied and involves multiple components including catecholamine signaling, the LD-associated proteins Perilipin and comparative gene identification (CGI-58) and at least two lipases named hormone sensitive lipase (HSL) and adipocyte triglyceride lipase (ATGL). LD regulation outside of the adipocyte is poorly understood and only few components are known. However, there is an urgent need to learn more about ectopic fat depots as mislocalized storage of lipids, for example in the liver or muscle, is an eminent health problem associated with insulin resistance or the metabolic syndrome.
# NCGC Assay Protocol Summary: The assay was performed with AML12 cells, using an oleic acid feeding protocol similar to the S3 assay. We dispensed 4 uL of cells to give 700 cells/well into Greiner bio-one 1,536-well plates (black walled, clear bottom). Triacsin C (Sigma-Aldrich T-4540), an inhibitor of long-chain fatty acyl CoA synthetase that blocks synthesis of triglycerides, was used as a positive control for lipid under-storage using a final concentration of 20 uM. The orexin antagonist, SB408124 - previously identified to stimulate lipid over-storage, was used as a positive control for lipid over-storage using a final concentration of 20 uM. A total of 23 nL of compound solution of different concentrations were transferred to the assay plates using a Kalypsys pin tool equipped with a 1,536-pin array containing 10-nL slotted pins (FP1S10, 0.457-mm diameter, 50.8 mm long; V&P Scientific). One microliter of oleic acid was added (400 uM final concentration), and the plate was lidded with stainless steel rubber gasket lined lids containing pinholes. After 18-24 h incubation at […] and 95% humidity, 4 uL of the dyes BODIPY 493/503 (Molecular Probes) and the Cell Tracker Red CMTPX dye (Molecular Probes) were added to the wells to stain lipid droplets and enumerate cell number, respectively. Fluorescence was detected by excitation of the fluorophores with a 488-nm laser on an Acumen Explorer (TTP Lab Tech). The total intensity in channel 2 (500-530 nm) reflected lipid droplet accumulation. Cells were detected using channel 3 (575-640 nm) with 5-um width and 100-um depth filters. The ratio of the number of objects in PMT channel 2 over the number of objects in PMT channel 3 was also calculated. Percent activity was computed relative to an internal control (100% inhibited lipid droplet deposition due to the presence of 20 uM Triacsin C), which was added to 32 wells/plate.
Structure (SMILES),"activity change, negative = inhibition",Potency
O=C(Cc1cccs1)Nc1nc(-c2ccncc2)cs1,10%,–
Cc1ccc(-c2cnc(SCC(=O)Nc3nccs3)n2Cc2ccco2)cc1,-10.1%,–
COc1ccc(CCNC(=O)c2cc3sccc3n2Cc2ccc(Cl)cc2)cc1OC,–,0.0307 µM (active)
CCn1c(-c2ccc(C)cc2)cnc1SCC(=O)Nc1nc(C)cs1,-8.86%,–
COCCn1c(-c2ccc(C)cc2)cnc1SCC(=O)Nc1nc(C)cs1,-34.2%,–
CCOC(=O)C1CCN(C(=O)C(C)(C)NC(=O)Nc2ccc3ccccc3c2)CC1,-61.8%,–
CCOC(=O)C1CCN(C(=O)C(C)(C)NC(=O)Nc2ccc(OC)c(Cl)c2)CC1,-44.8%,–
S=C(Nc1cc(Cl)ccc1Oc1ccccc1)N1CCN(c2ncccn2)CC1,10%,–
COc1ccccc1NC(=S)N1CCN(c2cc(Cl)ccc2C)CC1,-20%,–
O=C(NC1CCCc2c1cnn2-c1ccc(F)cc1F)c1ccn[nH]1 (stereo not given),-31.6%,–
O=C(NC1CCCc2c1cnn2-c1ccc(F)cc1F)c1cccc(=O)[nH]1 (stereo not given),-22.4%,–
COc1ccc(CCNC(=O)c2cc3sccc3n2Cc2ccc(F)cc2)cc1OC,–,3.15 µM (active)
O=C(NC1CCCc2c1cnn2-c1ccc(F)cc1F)c1cnsn1 (stereo not given),-14.3%,–
O=C(NC1CCCc2c1cnn2-c1ccccc1F)c1ccc2ncccc2c1 (stereo not given),12.9%,–
CCOc1ccc(CCNC(=O)c2cc3sccc3[nH]2)cc1OCC,-1.32%,–
COc1ccc(Cl)cc1NC(=S)N1CCN(c2ccccc2)CC1,-22.9%,–
CC(C)(C)OC(=O)NCCOCCOCCOc1ccc(-n2ncc3c2CCCC3NC(=O)c2ccccn2)cc1 (stereo not given),-35.4%,–
CC1=C(C(=O)NC2CCCc3c2cnn3-c2ccc(F)cc2F)OCCO1 (stereo not given),-10.5%,–
COc1ccc(NC(=S)N2CCN(c3cccc(Cl)c3)CC2)c(OC)c1,15.7%,–
CCOC(=O)C1CCN(C(=O)C(C)(C)NC(=O)Nc2cccc(-c3csc(C)n3)c2)CC1,-30.2%,–

Structure (SMILES),"activity change, negative = inhibition",Potency
COc1ccc(-c2cnc(SCC(=O)Nc3nc(C)cs3)n2-c2ccccc2)cc1,15.2%,–
O=C(NC1CCCc2c1cnn2-c1ccc(F)cc1F)C1CCCCC1 (stereo not given),5.26%,–
CCOC(=O)C1CCN(C(=O)C(C)(C)NC(=O)Nc2ccc(N)cc2)CC1,-8.33%,–
O=C(Nc1cccc2nn(-c3ccc(F)cc3)cc12)c1ccccn1,-9.21%,–
CCn1c(C(=O)NCCc2ccc(OC)c(OC)c2)cc2sccc21,-25%,–
O=C(NC1CCCc2c1cnn2-c1cc(F)cc(F)c1)c1cccc2nccnc12 (stereo not given),-45.6% [at 30.7 µM],–
COc1ccc(CCNC(=O)c2cc3sc(C)cc3n2C)cc1OC,8.57%,–
COc1cccc(-n2ncc3c2CCCC3NC(=O)c2ccccn2)c1 (stereo not given),–,0.0445 µM [inconclusive] (active)
Cc1ccc(C)c(-c2csc(NC(=O)CSc3nnc(Nc4ccc(OC(F)(F)F)cc4)s3)n2)c1,15.7%,–
O=C(NC1CCCc2c1cnn2-c1ccc(F)cc1F)c1ccccc1 (stereo not given),-7.89%,–
Cc1cccc(-c2ccc3ncnc(NCc4cccc(F)c4)c3c2)c1,-19.7%,–
CCOc1ccc(NC(=O)NC2(C(=O)N3CCCCC3)CCCCC2)cc1,-27.8%,–
O=C(CSc1nnc(NCc2ccccc2)s1)Nc1nc(-c2cccc(Br)c2)cs1,18.6%,–
O=C(NC1CCCc2c1cnn2-c1ccc(F)cc1F)c1cnon1 (stereo not given),-39.5%,–
O=C(NC1CCCc2c1cnn2-c1ccc(F)cc1F)c1cccc(F)c1F (stereo not given),-1.43%,–
O=C(NC1CCCc2c1cnn2-c1ccc(F)cc1F)c1c(F)cccc1Cl (stereo not given),0%,–
O=C(NC1CCCc2c1cnn2-c1ccc(F)cc1F)c1cccs1 (stereo not given),-23.7%,–
CCOC(=O)C1CCN(C(=O)C(C)(C)NC(=O)Nc2cccc(C(=O)OC)c2)CC1,-29.2%,–
COc1ccc(Cl)cc1NC(=S)N1CCN(c2ccc(F)cc2)CC1,-21.4%,–
Cc1ccc(-c2cnc(SCC(=O)Nc3nc(C)cs3)n2Cc2ccco2)cc1,-24.1%,–
